# Results: article PMC5540273 (PLoS ONE, 2017)
# Columns and labels:
# Conditions in all cases: concentration: 1 μM,replicates: in singlicate; n = 1
# PRKD3 = test system: PRKD3
# PRKG1 = test system: PRKG1
# PRKG2 = test system: PRKG2
# PRKR = test system: T1, PRKR
# T1 construct: gene EIF2AK2
# PRKX = test system: PRKX
# PRP4 = test system: PRP4
# PYK2 = test system: T2, PYK2
# T2 construct: gene PTK2B
# QSK = test system: QSK
# RAF1 = test system: RAF1
# RET = test system: RET
# RIOK1 = test system: RIOK1
# RIOK2 = test system: RIOK2
# RIOK3 = test system: RIOK3
# RIPK1 = test system: RIPK1
# RIPK2 = test system: RIPK2
# RIPK4 = test system: RIPK4
# RIPK5 = test system: RIPK5
# ROCK1 = test system: ROCK1
# ROCK2 = test system: ROCK2
# ROS1 = test system: ROS1
# 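Further: KINOMEscan kinase panel screen.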
Structure (SMILES),%Inh (PRKD3) [%],%Inh (PRKG1) [%],%Inh (PRKG2) [%],%Inh (PRKR) [%],%Inh (PRKX) [%],%Inh (PRP4) [%],%Inh (PYK2) [%],%Inh (QSK) [%],%Inh (RAF1) [%],%Inh (RET) [%],%Inh (RIOK1) [%],%Inh (RIOK2) [%],%Inh (RIOK3) [%],%Inh (RIPK1) [%],%Inh (RIPK2) [%],%Inh (RIPK4) [%],%Inh (RIPK5) [%],%Inh (ROCK1) [%],%Inh (ROCK2) [%],%Inh (ROS1) [%]
Cn1ccc2ncnc(Oc3ccc(NC(=O)Nc4cccc(C(F)(F)F)c4)c(Cl)c3)c21,9,0,7,0,0,5,6,0,80,100,6,2,41,6,43,0,11,0,26,12
CN(c1ccc2c(c1)nc(NCc1ccc(F)cc1)n2C)c1ccnc(Nc2ccc(CS(C)(=O)=O)cc2)n1.Cl [GW813244],7,9,0,0,0,0,39,0,96.4,100,1,21,17,99.8,25,24,50,0,42,57
C[C@@H]1CNc2c(sc3ccc4nc(-c5ccc(O)cc5)ccc4c23)C(=O)N1,43,12,61,0,0,12,19,0,0,13,0,18,3,0,27,3,27,65,51,0
O=c1[nH]cc(-c2ccc(O)cc2)c2sc(-c3ccncc3)cc12 [GSK1033723],1,16,14,0,10,22,–,1,7,29,1,14,6,26,16,0,5,10,18,0
O=C(NOCC1CC1)c1cc(Br)c(F)c(F)c1Nc1ccc(I)cc1Cl,0,0,0,0,0,32,0,0,0,6,0,0,0,0,0,0,0,0,0,0
Cc1cccc(-c2nc(Nc3ccncc3)c3sccc3n2)n1 [GW869641],90.7,7,14,54,0,0,20,24,4,31,35,42,28,0,62,42,25,27,38,21
C[C@@H](Oc1cc(-n2cnc3cc(-c4ccncc4)ccc32)sc1C(N)=O)c1ccccc1Cl [GSK479719],16,3,2,0,2,14,13,9,13,36,94.1,9,100,0,17,8,37,3,49,8
CNC(=O)c1ccccc1Nc1nc(Nc2cccc(CS(C)(=O)=O)c2)ncc1C.O=CO [GSK1520489],13,0,8,28,0,82,99.5,22,2,100,97.9,89,91.8,21,30,98,65,89,75,90
CCOC(=O)N1CCC(n2cnc(-c3ccc(F)cc3)c2-c2ccnc(N)n2)CC1 [SB-219952],0,40,26,0,8,0,10,0,0,30,51,24,35,18,34,64,5,45,12,15
CCNCC(Cc1ccccc1)NC(=O)c1cc(Br)c(-c2ccnc3[nH]ccc23)s1.Cl.Cl (centres unmarked) [GSK1383280],73,99,99,22,95.6,6,25,0,2,75,61,61,72,0,0,20,32,99.8,99.6,44
CC(C(=O)NC1CCN(c2ccnc(Nc3ccc(F)cc3)n2)C1)c1ccc(Cl)cc1 (centres unmarked) [GSK1379713],2,9,0,0,6,0,–,0,0,0,35,0,0,6,0,0,0,27,10,53
c1ccc(Oc2ccc(Nc3ccnc4ccc(-c5ccccn5)cc34)cc2)cc1 [GW407034],33,0,0,0,12,4,0,14,19,6,16,5,0,0,95.7,16,31,11,0,10
Nc1nccc(-c2ccc3c(N)n[nH]c3c2)n1 [GSK1034945],4,0,68,0,68,27,8,0,17,9,96.5,52,91.2,3,14,77,0,–,56,0
COc1cccc(OC)c1C(=O)Nc1cccc(-c2nn3ccccc3c2-c2ccnc(Nc3cccc(F)c3)n2)c1 [GSK361065],2,11,0,0,0,0,8,0,29,90.1,43,2,19,17,38,9,32,0,14,4
CCN1CCN(CCCC(=O)Nc2n[nH]c3nc(-c4ccc(O)cc4)c(Br)cc23)CC1 [SB-731579],0,3,6,0,0,0,0,50,17,23,39,0,9,0,0,27,0,10,0,8
C[C@@H]1CNc2c(sc3ccc4nc(-c5ccncc5)ccc4c23)C(=O)N1,34,35,57,0,34,0,3,0,0,14,0,0,5,0,0,0,0,14,1,14
